Potency and activity change, negative = cytotoxicity data for 40 compounds are collected here from PubChem BioAssay (Tox21).

The structures appear in SMILES notation. Inconclusive results are not listed. Entries that show only a call come without a potency. Active and inactive are the calls of the source. The call rests on the fitted dose curve.

The test can be described thus: qHTS assay for small molecule agonists of the p53 signaling pathway - cell viability (AID 651633).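 Further: p53RE-bla HCT reporter cells with a stable beta-lactamase p53 reporter; nearly all actives have a fitted effect of over 30% in size.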 The note with it: p53RE-bla HCT-116 viability, ATP luminescence, 16 h; series mostly up to 83.3 µM. The text has this:
National Center for Advancing Translational Sciences [NCATS]
NIH Chemical Genomics Center [NCGC]
U.S. Environmental Protection Agency [EPA]
National Institutes of Environmental Health Sciences [NIEHS]
National Toxicology Program [NTP]
U.S. Food and Drug Administration [FDA]
p53, a tumor suppressor protein, is activated following cellular insult, including DNA damage and other cellular stresses. The activation of p53 regulates cell fate by inducing DNA repair, cell cycle arrest, apoptosis, or cellular senescence. The activation of p53, therefore, is a good indicator of DNA damage and other cellular stresses. […] The activation of the reporter gene under culture conditions can be detected by fluorescence intensity. This cell line was used to screen the Tox21 compound library in a 1536-well plate format and to identify agonists that activate the p53 signaling pathway.
Tox21 Assay Protocol Summary:
The p53RE-bla cells were dispensed at 4,000 cells/5 ul/well in 1536-well black wall/clear bottom plates using a Multidrop dispenser. After the assay plates were incubated at a 37 C/5% CO2 incubator for 5 hours, 23 nL of compounds dissolved in DMSO, positive controls or DMSO only was transferred to the assay plate by a pin tool. The plates were incubated at 37 C for 16 hours. After 1 uL of LiveBLAzerTM B/G FRET substrate was added using a Flying Reagent Dispenser, the plates were incubated at room temperature for 2 hours, and fluorescence intensity was measured by an Envision plate reader.
For cell viability readout that measures cytotoxicity, 4 ul/well of CellTiter-Glo reagent was added into the assay plates using a Flying Reagent Dispenser. After 30 min incubation at room temperature, the luminescence intensity in the plates was measured using a ViewLux plate reader.
For orientation: Quantitative high-throughput screening tests each substance at several concentrations.
Turning to `CCCCCCCCCCCCCCC`, the Potency result was “inactive”.

For `CCC(=O)c1cccc(Cl)c1`, the Potency entry was “inactive”. Same read-out and setting: the result for `NC(=O)c1ncn([C@@H]2O[C@H](CO)[C@@H](O)[C@H]2O)c1O` reads “inactive”; that for `CC(=O)c1ccc(C)cc1`, “inactive”. For `COC(=O)c1ccc(C(=O)OC)c(C(=O)OC)c1`, the Potency entry is “inactive”.

Take `CC(C)(O)c1ccccc1`: the Potency result is “inactive”. Take `NC1CCN(c2cccc(Cl)n2)CC1`: the Potency entry was “inactive”. The same measure, in the same setting: under `CCCCc1ccc2cccc(S(=O)(=O)O)c2c1` stands “inactive”.

Take `C=C(C)C(=O)NCCC[N+](C)(C)C`: the Potency entry is “inactive”. As to `CCCCCCCCCCCCCCCCCCOCC(O)CO` (stereo not given), the Potency result was “inactive”.

Turning to `FC(F)(F)C(F)(F)C(F)(F)C(F)(F)C(F)(F)C(F)(F)C(F)(F)C(F)(F)C(F)(F)C(F)(F)F`, the activity change, negative = cytotoxicity is -19.5% [at 8.08 µM] (inactive). In the case of `CC12CCC(CC1=O)C2(C)C` (stereo not given), the Potency entry is “inactive”. In the case of `CC(C)COC(=O)C(C)C`, the Potency entry is “inactive”. For `CC(=O)OC(C)(C)C`, the Potency entry was “inactive”. For `O=C1C(CCS(=O)c2ccccc2)C(=O)N(c2ccccc2)N1c1ccccc1` (stereo not given), the Potency result is “inactive”. With `CC(C)(C)OC(=O)N1C[C@@H](F)C[C@H]1C(=O)O`, the Potency entry was “inactive”.

Regarding `O=C(O)c1ccc[n+]([O-])c1`, the Potency entry is “inactive”. Same read-out and setting: the result for `CCCCCC[C@@H](CCC)C(=O)O` reads “inactive”. `Cc1nccn1CC1CCc2c(c3ccccc3n2C)C1=O` (stereo not given): the Potency entry was “inactive”. For `COc1cc(O)cc(O)c1`, the Potency result is “inactive”. Same read-out and setting: under `Nc1nc2c(ncn2CCC(CO)CO)c(=O)[nH]1` stands “inactive”.

For the compound `CSc1ccc(C=O)cc1`, the Potency entry was “inactive”. Still for that read-out and setting: the result for `CCN(CC)S(=O)(=O)c1ccc(C(=O)O)cc1` reads “inactive”; that for `N[C@@H](CS)C(=O)O`, “inactive”; that for `CCN1CCCC1CNC(=O)c1cc(S(N)(=O)=O)ccc1OC` (stereo not given), “inactive”. Regarding `C=CC(=O)N1CCOCC1`, the Potency result is “inactive”. For `NC(=O)Nc1nc2ccccc2[nH]1`, the Potency result is “inactive”. In the case of `Nc1ccn(C2CO[C@H](CO)O2)c(=O)n1` (stereo not given in full), the Potency entry was “inactive”. As for `CC(C)c1ccc2oc3nc(N)c(C(=O)O)cc3c(=O)c2c1`, the Potency entry is “inactive”. Consider `COc1cccc(OC)c1`, for which the Potency entry was “inactive”. On to `c1ccc2cnncc2c1`, for which the Potency result is “inactive”. Take `Cc1onc(-c2ccccc2)c1-c1ccc(S(N)(=O)=O)cc1`: the Potency result was “inactive”. In the case of `CCCCC=O`, the Potency entry was “inactive”. In the case of `CO`, the Potency result is “inactive”.

On to `C=CCSCC1Nc2cc(Cl)c(S(N)(=O)=O)cc2S(=O)(=O)N1` (stereo not given), for which the Potency entry was “inactive”.

`Nc1cc(C(Cl)=C(Cl)Cl)c(S(N)(=O)=O)cc1S(N)(=O)=O`: the Potency result is “inactive”. The same measure, in the same setting: the result for `CC(C)[N+](C)(C)CC(O)COc1cccc2ccccc12` (stereo not given) reads “inactive”; that for `CC1=CC(=O)CCC1`, “inactive”. The same measure, in the same setting: under `CCCCCCCCCCCCCCCCCC(=O)OCCCCCCCCCCCCCC(C)C` stands “inactive”. Take `NCCN1CCNC1=O`: the Potency entry is “inactive”.
